Measurements from PubChem BioAssay.
Calls of active or inactive are those of the source.

What was measured:
[1] = optical density shifts of acrAB sulA E. coli – strain DRC41, OD650, 48 h, E. coli filamentation inducer project, primary screen (AID 1152); conditions: higher = more signal, called active from +8 up or from −8 down;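 further: E. coli MC1000 strain DRC41 lacking acrAB efflux pump and sulA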
[2] = probe aLefty1 binding on compound microarray – biochemical, small-molecule microarray, 635/667 nm fluorescence, primary screen (AID 1153); conditions: higher = more signal;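 further: score merges spot fluorescence with signal-to-noise ratio from the scanned slide images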
[3] = plasmodial surface anion channel blockers, osmotic lysis – cell-based, P. falciparum Indochina, OD700, 1 h, primary screen (AID 1154); conditions: P. falciparum Indochina infected RBC osmotic lysis, higher = more signal, called active from +8 up or from −8 down
[4] = plasmodial surface anion channel blockers, osmotic lysis – cell-based, P. falciparum Indochina, OD700, 2 h, primary screen (AID 1155);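 further: lysis reports solute entry through the parasite surface anion channel PSAC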; conditions: P. falciparum Indochina infected erythrocytes, higher = more signal, called active from +8 up or from −8 down
[5] = changes in parasitized red cell lysis, either direction – P. falciparum Indochina, OD700, 3 h, PSAC antagonist project, primary screen (AID 1156); conditions: P. falciparum-infected erythrocytes, osmotic lysis, higher = more signal, called active from +8 up or from −8 down
[6] = plasmodial surface anion channel blockers, osmotic lysis – cell-based, P. falciparum Indochina, OD700, 18 h, primary screen (AID 1157); conditions: P. falciparum Indochina infected erythrocytes, osmotic lysis OD700, 18 h; higher = more signal, called active from +8 up or from −8 down
[7] = S6 kinase pathway phospho-S6 level changes – cell-based, A549, cytoblot, luminescence, serum-stimulated, primary screen (AID 1158); conditions: 5 h, higher = more signal;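 further: serum-stimulated A549 lung adenocarcinoma cells; signal is phosphorylated S6 detected by cytoblot immunostaining with HRP secondary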
[8] = target: NADPH oxidase 2 (Homo sapiens) (UniProt P04839); experiment: compounds shifting NOX2 Amplex Red fluorescence – cell-based, HEK293-NOX2, PMA-stimulated, NOX inhibitor project, primary screen (AID 1159); conditions: 45 min, higher = more signal, called active from +8 up or from −8 down; further: test concentration not given here
Sequence of NADPH oxidase 2 (Homo sapiens) (P04839 whole entry, looked up): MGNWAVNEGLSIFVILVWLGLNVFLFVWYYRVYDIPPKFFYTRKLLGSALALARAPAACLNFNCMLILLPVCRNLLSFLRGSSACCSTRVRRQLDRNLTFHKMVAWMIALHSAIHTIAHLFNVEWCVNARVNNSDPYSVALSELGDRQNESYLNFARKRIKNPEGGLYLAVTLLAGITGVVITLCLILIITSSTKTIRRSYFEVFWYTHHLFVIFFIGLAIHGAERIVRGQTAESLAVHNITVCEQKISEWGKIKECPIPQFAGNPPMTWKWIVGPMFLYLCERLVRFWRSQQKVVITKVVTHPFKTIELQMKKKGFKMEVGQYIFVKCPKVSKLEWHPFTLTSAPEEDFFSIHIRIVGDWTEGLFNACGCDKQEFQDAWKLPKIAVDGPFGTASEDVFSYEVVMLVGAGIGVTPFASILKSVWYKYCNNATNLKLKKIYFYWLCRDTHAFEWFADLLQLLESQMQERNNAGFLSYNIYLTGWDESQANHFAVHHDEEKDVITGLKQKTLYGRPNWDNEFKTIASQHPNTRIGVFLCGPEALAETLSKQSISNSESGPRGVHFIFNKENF

[9] = target: NADPH oxidase 4 (Homo sapiens) (UniProt Q9NPH5); experiment: compounds shifting NOX4 Amplex Red fluorescence – cell-based, HEK293-NOX4, tetracycline-induced, NOX inhibitor project, primary screen (AID 1160); conditions: HEK293-NOX4, Amplex Red H2O2 fluorescence, 45 min; higher = more signal, called active from +8 up or from −8 down
Sequence of NADPH oxidase 4 (Homo sapiens) (Q9NPH5 whole entry, looked up): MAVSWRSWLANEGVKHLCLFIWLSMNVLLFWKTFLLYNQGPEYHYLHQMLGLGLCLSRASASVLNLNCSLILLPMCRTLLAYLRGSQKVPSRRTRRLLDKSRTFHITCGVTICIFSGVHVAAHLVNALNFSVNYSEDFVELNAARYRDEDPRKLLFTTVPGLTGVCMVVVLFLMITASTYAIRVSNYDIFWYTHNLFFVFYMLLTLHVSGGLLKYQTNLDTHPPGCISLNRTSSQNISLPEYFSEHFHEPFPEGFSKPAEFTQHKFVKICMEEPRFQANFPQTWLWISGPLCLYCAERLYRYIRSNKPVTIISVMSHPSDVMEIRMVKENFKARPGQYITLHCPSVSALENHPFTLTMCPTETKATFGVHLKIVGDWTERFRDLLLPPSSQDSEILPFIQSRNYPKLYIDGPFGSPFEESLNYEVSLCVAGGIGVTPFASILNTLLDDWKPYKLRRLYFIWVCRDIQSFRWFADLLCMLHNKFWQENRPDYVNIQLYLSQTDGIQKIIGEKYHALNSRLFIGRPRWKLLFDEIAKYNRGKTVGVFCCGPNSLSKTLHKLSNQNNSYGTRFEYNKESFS

[10] = target: NADPH oxidase 5 (Homo sapiens) (UniProt Q96PH1); experiment: compounds shifting NOX5 Amplex Red fluorescence – cell-based, HEK293-NOX5, NOX inhibitor project, primary screen (AID 1161); conditions: HEK293-NOX5, ionomycin, 45 min, higher = more signal
Sequence of NADPH oxidase 5 (Homo sapiens) (Q96PH1 whole entry, looked up): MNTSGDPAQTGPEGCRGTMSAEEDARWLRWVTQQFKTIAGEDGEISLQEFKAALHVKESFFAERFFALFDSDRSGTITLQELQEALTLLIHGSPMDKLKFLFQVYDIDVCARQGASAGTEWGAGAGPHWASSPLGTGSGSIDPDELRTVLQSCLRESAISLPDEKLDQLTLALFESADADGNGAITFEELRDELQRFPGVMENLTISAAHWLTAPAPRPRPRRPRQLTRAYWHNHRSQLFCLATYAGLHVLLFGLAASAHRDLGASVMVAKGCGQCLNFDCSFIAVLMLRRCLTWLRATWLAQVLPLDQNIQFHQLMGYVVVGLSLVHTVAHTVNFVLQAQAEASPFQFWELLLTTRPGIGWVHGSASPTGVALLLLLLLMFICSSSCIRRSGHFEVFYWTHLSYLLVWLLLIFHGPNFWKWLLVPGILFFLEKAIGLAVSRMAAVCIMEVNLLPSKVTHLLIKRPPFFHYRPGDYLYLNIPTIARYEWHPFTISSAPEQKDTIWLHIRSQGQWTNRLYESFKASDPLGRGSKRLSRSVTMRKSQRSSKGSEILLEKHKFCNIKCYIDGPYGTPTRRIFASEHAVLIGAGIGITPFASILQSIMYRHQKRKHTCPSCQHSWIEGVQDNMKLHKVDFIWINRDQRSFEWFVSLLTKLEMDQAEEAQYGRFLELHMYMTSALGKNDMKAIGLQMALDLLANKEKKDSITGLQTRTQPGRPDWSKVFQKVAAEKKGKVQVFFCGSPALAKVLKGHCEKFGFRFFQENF

SMILES | z-score [1] | composite z-score [2] | z-score [3] | z-score [4] | z-score [5] | z-score [6] | z-score [7] | z-score [8] | z-score [9] | z-score [10]
COc1ccc([Si](C)(C)[C@H]2[C@H](CCO)O[C@@]3(C(=O)N(Cc4ccccc4)c4ccc(NC(=O)[C@H](C)O)cc43)[C@@H]2C)cc1 | -0.0149 (inactive) | 0.013 | 10.8 (active) | 2.73 (inactive) | 0.0811 (inactive) | 1.43 (inactive) | 0.0757 | -0.699 (inactive) | 0.488 (inactive) | 1.66
C=CCNC(=O)[C@H]1[C@@H]2C(=O)O[C@@H](c3ccccc3)[C@@H](c3ccccc3)N2[C@@H](c2ccc(O)cc2)[C@]12C(=O)N(C(=O)OCCOC)c1ccc(C#Cc3ccc(OC)cc3)cc12 | -0.983 (inactive) | 0.216 | 2.57 (inactive) | 1.28 (inactive) | -0.829 (inactive) | 0.0195 (inactive) | -0.376 | 1.62 (inactive) | 0.725 (inactive) | 1.13
O=C1OCC=C[C@H]2OC34C=CCN(Cn5nnc6ccccc65)C(=O)[C@H]3N(CCO)C(=O)[C@@H]4[C@@H]12 (stereo not given in full) | -0.683 (inactive) | -0.101 | 0.813 (inactive) | 0.531 (inactive) | 0.268 (inactive) | 0.55 (inactive) | -0.376 | 1.17 (inactive) | 0.99 (inactive) | 1.38
[N-]=[N+]=NCc1ccccc1[C@H]1OC(c2ccc(OCCCO)cc2)=N[C@@]1(Cc1ccccc1N=[N+]=[N-])C(N)=O | -0.0584 (inactive) | 0.439 | 22.9 (active) | 3.47 (inactive) | 1.46 (inactive) | 0.79 (inactive) | 0.362 | -4.46 (inactive) | -0.74 (inactive) | -2.11
C=C(CCCC)C(=O)CC[C@@H](OC(C)=O)c1ccc(OCCO)cc1 | 0.0142 (inactive) | 0.0533 | 7.67 (inactive) | 1.16 (inactive) | 0.888 (inactive) | 0.455 (inactive) | -0.222 | -1.4 (inactive) | -1.4 (inactive) | -1.87
CN(C)CCCC[C@@H]1NC(=O)[C@H]2C[C@@H](C(=O)NCCCCCCNC(=O)CS)[C@@H](c3cccc(OCCO)c3)N2C1=O | -0.175 (inactive) | -0.139 | 2.29 (inactive) | 0.677 (inactive) | 1.26 (inactive) | 0.228 (inactive) | -0.617 | 1.07 (inactive) | 0.981 (inactive) | 0.992
CN(C)CCCCNC(=O)[C@H]1C[C@H]2C(=O)N[C@@H](CCCCN(C)C)C(=O)N2[C@H]1c1ccc(O)cc1 | 2.41 (inactive) | -0.299 | -0.418 (inactive) | -0.546 (inactive) | 0.589 (inactive) | -1.34 (inactive) | 0.859 | 0.109 (inactive) | 0.504 (inactive) | 0.875
C=CC[C@H](OC(=O)Nc1ccc(SC)cc1)c1ccc(O)c(F)c1 | -0.705 (inactive) | 0.0226 | 23.6 (active) | 4.93 (inactive) | 1.45 (inactive) | 0.966 (inactive) | 0.49 | -5.66 (inactive) | -2.66 (inactive) | -3.08
CCOC(=O)C1=CCC(c2cccn2C(=O)OC(C)(C)C)N(S(=O)(=O)c2ccc(C)cc2)C1 (stereo not given) | -0.258 (inactive) | 0.245 | 7.3 (inactive) | 1.26 (inactive) | 0.312 (inactive) | 0.486 (inactive) | -0.0414 | -0.035 (inactive) | 0.754 (inactive) | 0.499
C#CCN(C(=O)OC(C)(C)C)[C@H](CO)c1ccccc1 | -1.15 (inactive) | -0.0536 | 1.57 (inactive) | -0.0352 (inactive) | -0.195 (inactive) | 0.133 (inactive) | 0.137 | 0.441 (inactive) | 0.469 (inactive) | 0.745
C=C(COC)C(=O)CC[C@H](OC(C)=O)c1ccc(CO)o1 | 0.82 (inactive) | -0.0061 | 0.421 (inactive) | 0.112 (inactive) | -0.0728 (inactive) | -1.12 (inactive) | 0.555 | -1.04 (inactive) | -0.207 (inactive) | -1.31
C[C@]1(C(=O)NCC(F)(F)F)c2ccccc2C(=O)N(Cc2cc(C(F)(F)F)cc(C(F)(F)F)c2)[C@H]1c1ccc(CO)cc1 | 1.17 (inactive) | 0.0774 | 3.54 (inactive) | -0.0979 (inactive) | -0.29 (inactive) | -0.16 (inactive) | 0.361 | -0.905 (inactive) | 0.565 (inactive) | 0.648
CCCCCN1CC=CC23O[C@@H]4/C=C\CCCOC(=O)C4[C@H]2C(=O)N(CCCCCO)[C@@H]3C1=O (stereo not given in full) | 1.83 (inactive) | -0.255 | 0.46 (inactive) | -0.618 (inactive) | -1.29 (inactive) | -1.27 (inactive) | -0.0754 | 0.834 (inactive) | 0.0699 (inactive) | 1.41
CC(C)c1ccc(NN2C(C(O)C3CCCCC3)C=CC3C(=O)N(c4ccccc4)C(=O)C32)cc1 (stereo not given) | -0.78 (inactive) | 0.368 | 3.29 (inactive) | 1.71 (inactive) | 0.215 (inactive) | 1.37 (inactive) | -0.996 | -1.69 (inactive) | -2.75 (inactive) | -2.44
O=C(c1ccccc1)N1Cc2ccccc2C[C@@]2(N=C(c3ccc(OCCCO)cc3)O[C@H]2c2ccccc2)C1=O | -0.702 (inactive) | 0.149 | 6.6 (inactive) | 1.66 (inactive) | 2.54 (inactive) | 0.937 (inactive) | -0.221 | 1.21 (inactive) | -0.172 (inactive) | -0.693
COc1cccc(C)c1NC(=O)O[C@H]1[C@H](OC(=O)Nc2ccc3c(c2)OCO3)[C@H](OC(=O)Nc2ccc3c(c2)OCO3)[C@@H](OC)O[C@@H]1CO | -0.66 (inactive) | 0.855 | 10.7 (active) | 1.4 (inactive) | 1.14 (inactive) | 0.691 (inactive) | -0.0632 | -1.52 (inactive) | -0.848 (inactive) | -1.37
COc1ccc([Si](C)(C)[C@@H]2[C@@H](CC(=O)N3CCC[C@H]3CO)O[C@]3(C(=O)N(Cc4cccc(N5C(=O)c6cccc7cccc5c67)c4)c4ccccc43)[C@H]2C)cc1 | 1.63 (inactive) | 0.19 | 3.97 (inactive) | -0.263 (inactive) | -0.16 (inactive) | -1.24 (inactive) | 0.851 | 2.72 (inactive) | 1.31 (inactive) | 2.84
CC[C@H]1C2=C3C(CC[C@H]4C(OCc5ccc(F)cc5C(F)(F)F)OC[C@](C)([C@@H]34)N(C(=O)OC(C)(C)C)C2)C(COC(C)=O)C1COC(C)=O (stereo not given in full) | -2.44 (inactive) | 0.713 | 0.408 (inactive) | -0.248 (inactive) | 0.483 (inactive) | 0.323 (inactive) | -0.772 | -1.05 (inactive) | -2.56 (inactive) | -1.43
Cc1ccc(S[C@]2(C(=O)NC(C)C)CC(=O)N(Cc3ccccc3)[C@@H]2c2ccc(CO)cc2)cc1 | 1.33 (inactive) | 0.082 | 1.66 (inactive) | -0.709 (inactive) | -0.379 (inactive) | -0.581 (inactive) | 1.46 | -0.101 (inactive) | 0.0692 (inactive) | -0.771
O=C1C2C=CC(C(O)C3CCCCC3)N(Nc3ccccc3F)C2C(=O)N1c1ccccc1 (stereo not given) | 0.128 (inactive) | 0.483 | 1.11 (inactive) | 0.304 (inactive) | 2.77 (inactive) | -0.743 (inactive) | 2.15 | -2.64 (inactive) | -4.15 (inactive) | -4.19
COc1cccc(C)c1NC(=O)O[C@H]1[C@H](OC(=O)Nc2ccccc2-c2ccccc2)[C@@H](OC(=O)Nc2ccccc2-c2ccccc2)[C@@H](OC)O[C@@H]1CO | -1.33 (inactive) | 0.406 | 2.54 (inactive) | 1.13 (inactive) | -0.857 (inactive) | 0.937 (inactive) | -0.338 | -3.62 (inactive) | -1.2 (inactive) | -1.72
CC(C)[Si](C#Cc1ccccc1)(O[C@H](c1ccccc1)c1cn(Cc2ccccc2)nn1)C(C)C | 1.57 (inactive) | -0.275 | 1.66 (inactive) | 1.53 (inactive) | -1.39 (inactive) | 0.554 (inactive) | 0.0866 | 0.789 (inactive) | -1.18 (inactive) | -2.98
CC1C2C(CCCO)=CC(C3C(=O)N(C(N)=O)C(=O)C23)N1Cc1cccc(OC(F)(F)F)c1 (stereo not given) | -0.114 (inactive) | 0.0982 | 0.376 (inactive) | 0.0112 (inactive) | -0.308 (inactive) | 0.0624 (inactive) | -0.207 | 0.217 (inactive) | 0.509 (inactive) | 0.107
C=C(C(=O)CC[C@@H](OC(=O)c1ccccc1-c1ccccc1C(=O)O)c1cccc(OCCO)c1)C(C)C | 0.272 (inactive) | 0.262 | 4.83 (inactive) | 0.407 (inactive) | 0.51 (inactive) | 0.233 (inactive) | -0.205 | 3.11 (inactive) | 1.06 (inactive) | -0.442
COc1ccc(CCNC(=O)[C@@]2(c3ccc([N+](=O)[O-])cc3)CC(=O)N(C3CCCCC3)[C@@H]2c2ccc(CO)cc2I)cc1 | 0.423 (inactive) | 0.0341 | 11.9 (active) | 1.78 (inactive) | 3.17 (inactive) | 1.04 (inactive) | -0.189 | 1.3 (inactive) | -1.04 (inactive) | 2.21
C=C(C(=O)CC[C@@H](OC(=O)c1ccccc1-c1ccccc1C(=O)O)c1ccc(CO)o1)C(C)C | -0.796 (inactive) | 0.0945 | 0.897 (inactive) | 0.192 (inactive) | 0.365 (inactive) | 0.0861 (inactive) | -0.535 | 1 (inactive) | -0.593 (inactive) | -0.213
